# Pf apPOL inh: Pf-apPOL inhibitors, biochemical, fluorescence | Recombinant Pf-apPOL, molecular beacon fluorescence, 1.5 h | 210,000 compounds, 0.25% hits | AID 1794808, 2022 | inhibition, % at 10 µM
# mHTT-CaM PPI inh: mutant huntingtin-calmodulin interaction inhibitors – biochemical, AlphaScreen, primary screen | AlphaScreen His-mHTT/GST-CaM binding, luminescence | inhibition, % at 15 µM | P42858 | 190,000 compounds, 3.6% hits;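 further: 0% = both proteins with DMSO and 100% = one protein alone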
# Target sequence (P42858 whole entry, looked up, stated change not applied): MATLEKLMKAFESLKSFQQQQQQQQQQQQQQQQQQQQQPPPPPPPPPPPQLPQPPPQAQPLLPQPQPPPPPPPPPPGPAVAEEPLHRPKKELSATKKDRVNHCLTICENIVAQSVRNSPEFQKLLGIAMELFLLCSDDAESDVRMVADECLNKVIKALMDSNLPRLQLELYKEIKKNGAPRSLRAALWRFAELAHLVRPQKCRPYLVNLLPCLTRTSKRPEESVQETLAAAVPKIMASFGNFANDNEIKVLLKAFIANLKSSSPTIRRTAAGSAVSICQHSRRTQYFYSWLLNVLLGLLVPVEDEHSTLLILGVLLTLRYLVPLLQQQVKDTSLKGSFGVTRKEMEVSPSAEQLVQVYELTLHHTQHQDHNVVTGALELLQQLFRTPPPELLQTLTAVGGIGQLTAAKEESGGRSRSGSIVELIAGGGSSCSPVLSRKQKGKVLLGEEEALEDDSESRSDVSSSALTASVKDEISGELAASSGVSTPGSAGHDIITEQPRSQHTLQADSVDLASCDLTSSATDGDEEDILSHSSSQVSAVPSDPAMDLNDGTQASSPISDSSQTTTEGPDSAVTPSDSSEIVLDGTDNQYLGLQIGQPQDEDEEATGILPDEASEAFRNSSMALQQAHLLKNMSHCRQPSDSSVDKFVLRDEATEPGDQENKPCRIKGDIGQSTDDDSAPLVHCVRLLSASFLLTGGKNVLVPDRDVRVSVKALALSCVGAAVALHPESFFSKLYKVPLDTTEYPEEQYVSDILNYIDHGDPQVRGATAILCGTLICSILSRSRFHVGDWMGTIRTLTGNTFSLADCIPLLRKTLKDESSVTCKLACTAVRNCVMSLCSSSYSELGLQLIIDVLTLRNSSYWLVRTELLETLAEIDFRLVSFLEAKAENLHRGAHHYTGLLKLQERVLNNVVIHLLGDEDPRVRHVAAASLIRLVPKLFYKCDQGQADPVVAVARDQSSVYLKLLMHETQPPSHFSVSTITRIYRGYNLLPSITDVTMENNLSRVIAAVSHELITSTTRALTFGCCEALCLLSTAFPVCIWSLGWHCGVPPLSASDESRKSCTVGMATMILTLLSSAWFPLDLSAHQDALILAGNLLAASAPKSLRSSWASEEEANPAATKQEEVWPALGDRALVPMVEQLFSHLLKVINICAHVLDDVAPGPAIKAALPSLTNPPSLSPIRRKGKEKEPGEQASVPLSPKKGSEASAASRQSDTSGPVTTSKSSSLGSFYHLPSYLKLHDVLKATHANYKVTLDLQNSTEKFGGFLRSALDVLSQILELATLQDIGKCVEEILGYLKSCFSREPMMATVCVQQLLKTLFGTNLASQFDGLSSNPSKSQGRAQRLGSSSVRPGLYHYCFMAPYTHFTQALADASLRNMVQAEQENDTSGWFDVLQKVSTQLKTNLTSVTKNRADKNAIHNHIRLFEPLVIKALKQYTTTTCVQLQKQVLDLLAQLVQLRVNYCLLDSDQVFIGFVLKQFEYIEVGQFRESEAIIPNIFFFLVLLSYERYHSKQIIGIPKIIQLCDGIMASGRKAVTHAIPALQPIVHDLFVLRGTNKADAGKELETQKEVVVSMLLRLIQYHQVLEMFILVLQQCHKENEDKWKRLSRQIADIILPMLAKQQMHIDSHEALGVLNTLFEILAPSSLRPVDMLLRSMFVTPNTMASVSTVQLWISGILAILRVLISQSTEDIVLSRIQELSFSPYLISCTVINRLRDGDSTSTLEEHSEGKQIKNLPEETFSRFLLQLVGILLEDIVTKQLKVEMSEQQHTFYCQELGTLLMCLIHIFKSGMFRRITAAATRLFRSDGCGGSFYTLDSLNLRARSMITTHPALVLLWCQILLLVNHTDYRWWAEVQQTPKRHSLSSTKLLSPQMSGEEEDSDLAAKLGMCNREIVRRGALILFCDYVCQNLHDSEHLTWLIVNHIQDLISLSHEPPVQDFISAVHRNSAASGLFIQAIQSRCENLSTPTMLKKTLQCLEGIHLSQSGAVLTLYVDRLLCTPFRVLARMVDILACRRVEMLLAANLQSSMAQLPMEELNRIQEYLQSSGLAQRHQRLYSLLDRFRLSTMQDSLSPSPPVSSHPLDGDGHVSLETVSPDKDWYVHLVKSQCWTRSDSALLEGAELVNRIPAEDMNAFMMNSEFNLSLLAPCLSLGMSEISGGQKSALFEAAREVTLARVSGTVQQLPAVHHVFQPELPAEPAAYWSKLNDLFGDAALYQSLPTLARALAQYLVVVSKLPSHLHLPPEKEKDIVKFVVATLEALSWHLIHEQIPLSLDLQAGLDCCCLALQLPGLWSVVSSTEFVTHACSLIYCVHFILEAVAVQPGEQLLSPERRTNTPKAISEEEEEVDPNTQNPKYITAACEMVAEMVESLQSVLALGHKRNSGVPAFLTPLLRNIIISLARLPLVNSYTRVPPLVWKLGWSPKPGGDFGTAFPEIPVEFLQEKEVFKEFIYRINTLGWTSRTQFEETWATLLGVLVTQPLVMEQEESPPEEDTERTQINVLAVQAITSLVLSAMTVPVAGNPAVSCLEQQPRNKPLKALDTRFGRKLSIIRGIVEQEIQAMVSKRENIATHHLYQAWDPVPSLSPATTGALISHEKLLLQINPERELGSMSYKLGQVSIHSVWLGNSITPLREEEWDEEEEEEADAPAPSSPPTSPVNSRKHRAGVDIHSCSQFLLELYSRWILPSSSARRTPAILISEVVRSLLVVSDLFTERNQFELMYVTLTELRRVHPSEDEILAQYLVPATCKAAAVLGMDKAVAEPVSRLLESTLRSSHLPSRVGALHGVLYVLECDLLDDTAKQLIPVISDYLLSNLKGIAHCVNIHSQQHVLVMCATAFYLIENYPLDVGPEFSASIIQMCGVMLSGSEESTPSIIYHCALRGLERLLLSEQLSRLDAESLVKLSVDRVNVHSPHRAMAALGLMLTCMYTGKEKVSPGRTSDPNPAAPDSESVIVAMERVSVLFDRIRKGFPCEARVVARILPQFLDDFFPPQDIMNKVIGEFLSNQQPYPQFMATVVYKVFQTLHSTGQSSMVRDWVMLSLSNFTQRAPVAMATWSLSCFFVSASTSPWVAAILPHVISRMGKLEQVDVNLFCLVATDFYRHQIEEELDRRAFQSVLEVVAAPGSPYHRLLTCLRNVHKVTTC
# Active calls of the source: *; . = no result shown; ! = not confirmed by another sample. This is one part of a sample in which hits are shown more often than they occur. No stated cut-off is given here; in the data, active means inhibition above about 50%; inactive means the rest.
SMILES,Pf apPOL inh,mHTT-CaM PPI inh
Cc1n[nH]c(C)c1CCC(=O)NCc1cc(-c2cccs2)on1,1,-4
O=S1(=O)CC(Br)C(Br)C1 (stereo unspecified),.,-6
COc1ccccc1/C=C1N=C(/C=C/c2ccccc2)OC/1=O,-2,3
O=C(C1CCN(c2nc3ccc(-c4ccc(F)cc4)nc3s2)CC1)N1CCOCC1,-10,5
Cc1ccc2c(C(=O)NCc3ccc(C)o3)cc(NC(=O)C3CCC3)cc2n1,12,64*
CCOc1ccc(C(=O)c2ccc(C)c([N+](=O)[O-])c2)cc1,-2,-1
O=C1CCCC2=C1C(c1ccc(Br)cc1)C1C(=O)c3ccccc3C1=N2 (stereo unspecified),-1,69*
CC(C)CC(=O)Nc1ccc(N2CCN(C(=O)C(C)C)CC2)nc1,-3,-1
Cc1ccccc1Cn1cc(SCC(=O)N2CCCCC2)c2ccccc21,3,86*
COc1ccc(Oc2coc3c(CN4CCCCCC4)c(O)ccc3c2=O)cc1,-3,97*
COc1cccc(NC(=O)CN2CCC(c3nc(-c4ccncc4)no3)CC2)c1,-5,17
CC(=O)Nc1cccnc1-c1ccc(C(=O)Nc2ccc(C(C)C)cc2)cc1,1,24
COc1ccc(Cc2nnc(NC(=O)Nc3cccc(C(F)(F)F)c3)o2)cc1,-10,3
Cc1ccc(S(=O)(=O)N(C)C)cc1NC(=O)Nc1cccs1,-4,.
O=C(Cc1c(F)cccc1Cl)N1CC2CC1CC2NS(=O)(=O)c1cccs1 (stereo unspecified),1,0
c1csc(C2Nc3cccc4cccc(c34)N2)c1,.,50*
Cc1c(Cl)c([N+](=O)[O-])nn1CCCC(=O)N(Cc1ccccc1)Cc1ccccc1,-6,84*
OC(C#CC1CC1)c1ccco1 (stereo unspecified),-8,100*
CC(C)C[C@@H](COCc1cccc(C(F)(F)F)c1)N1CCN(C(=O)c2ccc(C(F)(F)F)cc2)CCC1=O,0,89*
Cc1ccc(S(=O)(=O)N=C2NC(=O)/C(=C/c3ccccn3)S2)cc1,0,5
O=C(c1ccc2cc[nH]c2c1)N1CC2CC1CC2NS(=O)(=O)c1cccs1 (stereo unspecified),-4,-1
CC(=O)Nc1ccccc1/C=C/c1ccc2c(C)ccc(O)c2n1,-5,12
CC1CCN(C(=O)C2CCN(c3cncnc3N(C)C)CC2)CC1,-4,-2
C[n+]1ccc(CC2C([N+](=O)[O-])=CNc3ncnn32)cc1 (stereo unspecified),-3,8
CCOc1c(C)cc(-c2ncccc2O)cc1C,0,-1
SMILES,Pf apPOL inh,mHTT-CaM PPI inh
COc1cccc(NS(=O)(=O)c2ccc3[nH]c4c(c3c2)CCCCC4)c1,-1,98*
O=[N+]([O-])c1ccc(S(=O)(=O)/C=C/C=C/N2CCCCC2)cc1,7,93*
CCOC(=O)c1ccc(NS(=O)(=O)c2ccc3[nH]c4c(c3c2)CCCC4)cc1,-1,87*
COc1ccc(CNC(=O)C2CN(S(=O)(=O)c3cccnc3)CC23CCCCC3)cc1 (stereo unspecified),-3,3
Cc1c(-c2csc(-c3ccno3)n2)sc2ccccc12,3,.
O=C(Nc1ccc(F)cc1)N1CC2CCCN2c2ccccc21 (stereo unspecified),4,14
O=C(Cn1cnc([N+](=O)[O-])n1)Nc1cc(Oc2cccnc2)cc([N+](=O)[O-])c1,2,6
COc1ccc(OCC(O)CN2CCN(c3ccc(C)cc3)CC2)cc1 (stereo unspecified),-5,5
Cc1ccc(-c2noc(-c3c(O)c4ccccc4n(C)c3=O)n2)c(C)c1,-7,-3
Cc1cccc(NC(=O)N2CCC3(C2)Nc2cccnc2NC3=NCc2ccccc2)c1 (stereo unspecified),-2,-1
O=C(Nc1cc(Cl)ccc1Cl)c1cccc(S(=O)(=O)N2CCCCC2)c1,-9,-11
CCCC(=O)NC(c1ccccc1OC)c1cc(Cl)c2cccnc2c1O (stereo unspecified),-12,51*
C=CCCCC(=O)Nc1ccccc1Br,67*,26
COc1ccc(Cl)cc1NC(=O)NCCc1ccc(N(C)C)cc1,-3,55*
COc1cc(/C=C2\NC(=O)NC2=O)ccc1OCc1ccccc1F,-2,-2
CCCCC(=O)Nc1c2c(nn1-c1ccc(Cl)cc1)CS(=O)(=O)C2,-3,1
COC(=O)CNC(=O)N1CCOc2ccc(C)cc21,-6,2
CC(C)CCNC(=O)N1CC2CCCN2c2ccccc21 (stereo unspecified),-3,56*
O=C(NC1CC1)c1ccc(OCC2CCN(C(=O)CC3CCCCC3)CC2)cc1,-3,5
O=C(CSc1cn(Cc2ccc(F)cc2)c2ccccc12)N1CCCC1,-2,21
Cc1cc(Br)ccc1OCC(=O)NC(C)(C)C,1,-7
COC(=O)c1ccccc1NC(=O)C=NO,-5,.
O=[N+]([O-])c1cc(CN2CCCCC2)c2cccnc2c1O,0,100*
CCOC(=O)/C=C1\CN(Cc2ccc(OC)cc2)S(=O)(=O)c2ccc(C(F)(F)F)cc21,78*,53*
COc1ccc(CNC(=O)C2(C)CCCN(S(=O)(=O)c3ccc(C)cc3C)C2)cc1 (stereo unspecified),0,6
SMILES,Pf apPOL inh,mHTT-CaM PPI inh
CCCC(CCC)C(=O)N1CCc2c(c(C(=O)NCc3ccc(F)cc3)nn2C)C1,-5,77*
CCC1=NN(C(=O)c2ccc(Br)cc2)C(O)(c2ccccc2)C1 (stereo unspecified),5,36
Cc1cc(C)cc(C(=O)N2CCCC(C(=O)NCc3ccc(C)o3)C2)c1 (stereo unspecified),4,3
Cc1nc(-c2cccnc2)nc2c1CCC(=O)N2CCC1=CCCCC1,5,57*
NC(=S)NN=Cc1cccc([N+](=O)[O-])c1,79*,0
CC(C)C(=O)N1CCN(c2nc3c(s2)CC(C(=O)Nc2ccc(F)c(F)c2)CC3)CC1 (stereo unspecified),-7,5
CC1=NN(c2ccc(C(=O)O)cc2)C(=O)/C1=C/c1ccc(N(C)C)cc1,-4,4
COc1cc(Cl)c(C(F)(F)F)cc1NC(C)=O,-7,.
CCOc1ccccc1NC(=O)N1CCCC1c1cc(C(C)C)on1 (stereo unspecified),-1,-5
Cc1c(C(=O)NCCc2csc3nc(-c4ccccc4F)nn23)cnn1-c1ccccc1,4,28
CC(=NS(=O)(=O)c1ccc(C)cc1)N1CCOCC1,4,-3
COc1ccc(-c2c(C)oc3c4c(ccc3c2=O)OCN(CC(C)C)C4)cc1OC,-2,9
O=C(NC1CC(O)C(CO)C1)c1ccc(F)cc1 (stereo unspecified),0,2
Cc1ccccc1NC(=O)N1CCC(N2CCN(Cc3ccccc3)C2=O)CC1,-3,0
O=C(Cc1ccc(F)cc1)Nc1nc(-c2ccccc2)cs1,-4,-6
CCCN1CC=C2C(C#N)=C(N)C(C#N)(C#N)C(c3ccccc3Cl)C2C1 (stereo unspecified),-2,38
COc1ccc(OC(C)C(=O)NCCc2ccccc2)cc1 (stereo unspecified),6,-3
Oc1ccccc1C1CC(c2ccc3c(c2)OCO3)=NC(c2cccc(F)c2)N1 (stereo unspecified),-3,4
COc1ccc(Br)cc1C1Nc2ccc3ncccc3c2C2=C1C(=O)CC(C)(C)C2 (stereo unspecified),6,53*
C=CCSc1nnc2c(n1)OC(c1ccc(F)cc1)N(C(C)=O)c1ccccc1-2 (stereo unspecified),-13,28
